PubChem BioAssay AID743449 (Broad Institute, 2014)
Among all 9,900 compounds or so, about 90 (0.9%) were called active. Another 2% or so got no clear call; they are omitted.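 Rule for the calls: active = mean normalized replicate activity at least 50 and at least half of replicates each reaching 50; inconclusive = only one of the two criteria met; inactive = neither criterion met.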 Shown is part of a subset that was picked to be rich in actives.

Assay: YAP1 pathway inhibitors via CTGF transcript, primary screen, DLD1 colon cancer cells, RT-qPCR, single point (AID 743449);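 note: 0% = neutral control wells and 100% = dasatinib control wells; higher means stronger suppression of CTGF expression like dasatinib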
Details: DLD1 CTGF mRNA qPCR, 24 h; at 12.5 µM; hits give high values

inhibition, active:
O=C(CC1CC1)N1CC(=O)N2[C@@H](CO)[C@H](c3ccc(/C=C/c4ccccc4)cc3)[C@@H]2C1 52.4%
CC(C)NC(=O)N[C@@H]1CC[C@H](CC(=O)NCCCN(C)C)O[C@@H]1CO 50.2%
C[C@@H]1CN([C@@H](C)CO)C(=O)CCCn2nncc2CO[C@@H]1CN(C)C(=O)c1cc(-c2ccccc2)on1 55.9%
CCNC(=O)c1cc2c(c(-c3cccc(-c4ccccc4F)c3)n1)[C@@H](CCO)N(C(=O)CC1CC1)C2 59.3%
C[C@@H]1CN([C@H](C)CO)S(=O)(=O)c2ccc(C#Cc3cccc(F)c3)cc2O[C@@H]1CN(C)S(=O)(=O)c1cn(C)cn1 72.6%
CN1C(=O)c2cc(NS(=O)(=O)c3ccccc3F)ccc2OC[C@@H]2O[C@@H](CC(=O)NC3Cc4ccccc4C3)CC[C@@H]21 108%
CNC[C@H]1Oc2c(NC(=O)Nc3cccc4ccccc34)cccc2C(=O)N([C@H](C)CO)C[C@@H]1C 50.9%
Cc1cccc(-c2ccc([C@@H]3[C@@H](CO)N4CCCCN(S(=O)(=O)c5ccccc5F)C[C@@H]34)cc2)c1 63.6%
C[C@H](CO)N1C[C@H](C)[C@@H](CN(C)S(=O)(=O)c2ccc([N+](=O)[O-])cc2)OCc2ccccc2-c2c(n(C)c3ccccc23)C1=O 63.8%
CS(=O)(=O)N1CC(=O)N2[C@H](C1)[C@@H](c1ccc(C#Cc3ccc(F)cc3)cc1)[C@@H]2CO 63.2%
C[C@@H]1CC=CC[C@@H](c2cccc(Cl)c2)NC(=O)[C@H](Cc2ccccc2)N(C)C(=O)c2ccccc2O1 (mixture of isomers) 50.4%
C[C@@H]1CN([C@@H](C)CO)C(=O)c2cc(NC(=O)Nc3ccccc3)ccc2O[C@@H](C)CCCCO[C@@H]1CN(C)C(=O)Nc1ccccc1 62.7%
O=C(Nc1ccccc1)[C@@H]1[C@@H](CO)[C@@H]2Cn3c(cccc3=O)[C@H]1N2C(=O)c1ccc(F)cc1 51.2%
O=S(=O)(c1ccccc1)N1CCCCN2[C@H](C1)[C@@H](c1ccc(C#CC3CCCC3)cc1)[C@@H]2CO 50.5%

inhibition, inactive:
COc1ccc(CN(C)C[C@@H]2OCCCC[C@@H](C)Oc3ccc(NC(=O)C4CCCCC4)cc3C(=O)N([C@H](C)CO)C[C@@H]2C)cc1 -11.6%
CCS(=O)(=O)Nc1ccc2c(c1)C(=O)N(C)[C@@H]1CC[C@H](CC(=O)N3CCN(C)CC3)O[C@H]1CO2 0.381%
COc1ccc2c3c([nH]c2c1)[C@H](CO)NCC31CN(C(=O)Nc2c(C)noc2C)C1 -10.8%
C[C@@H]1CN([C@H](C)CO)C(=O)c2cc(C#Cc3ccccc3)cnc2O[C@@H]1CN(C)C(=O)c1ccccc1 14.1%
CS(=O)(=O)N1[C@H](CO)[C@@H](c2ccc(-c3ccccc3F)cc2)[C@@H]1C#N 16.4%
CCCC#Cc1ccc2c(c1)O[C@@H](CN(C)Cc1ccccn1)[C@@H](C)CN([C@@H](C)CO)S2(=O)=O -16.9%
CCNC(=O)C[C@H]1CC[C@@H]2[C@H](COC[C@H](O)CN2C(=O)C2CCCC2)O1 -1.66%
CC(C)NC(=O)N[C@@H]1CC[C@@H](CC(=O)NCCCN(C)C)O[C@H]1CO 1.3%
C[C@H](CO)N1C[C@H](C)[C@@H](CN(C)C(=O)c2cc(-c3ccccc3)on2)OCc2cnnn2CCCC1=O -12.2%
CC(=O)N1CCCCN2[C@@H](CO)[C@@H](c3ccc(-c4ccccc4)cc3)[C@@H]2C1 -12.5%
O=C(Nc1ccc(F)cc1)N1CC(=O)N2[C@H](C1)[C@@H](c1ccc(-c3cccc(F)c3)cc1)[C@@H]2CO -72.3%
CO[C@@H](CN(C)S(=O)(=O)c1cccc(Cl)c1)[C@H](C)CN(C(=O)Nc1ccccc1F)[C@H](C)CO -17%
C[C@H]1CN([C@@H](C)CO)C(=O)c2cccc(NC(=O)c3ccc(-c4nccs4)cc3)c2O[C@H]1CN(C)C(=O)Nc1ccc(C(F)(F)F)cc1 11.6%
O=C(CC1CC1)N1CC(=O)N2[C@@H](CO)[C@H](c3ccc(C#Cc4cccc(F)c4)cc3)[C@@H]2C1 33%
COc1cccc(C#Cc2ccc3c(c2)O[C@@H](CN(C)C(=O)CN2CCOCC2)[C@@H](C)CN([C@H](C)CO)S3(=O)=O)c1 8.35%
C[C@@H]1CCCCO[C@H](CN(C)Cc2ccc(C(=O)O)cc2)[C@@H](C)CN([C@@H](C)CO)C(=O)c2cc(N(C)C)ccc2O1 -1.12%
C[C@@H]1CN([C@@H](C)CO)C(=O)c2cc(NC(=O)Nc3cccc4ccccc34)ccc2O[C@@H](C)CCCCO[C@@H]1CN(C)Cc1ccc(C(F)(F)F)cc1 -20.9%
CS(=O)(=O)N1[C@@H](C#N)[C@H](c2ccc(C#Cc3cccc(F)c3)cc2)[C@@H]1CO -161%
COc1ccc2c3c(n(C)c2c1)[C@@H](CO)N(CC1CC1)CC31CN(S(=O)(=O)c2cn(C)cn2)C1 10%
C[C@@H](NC(=O)C[C@H]1C=C[C@H](NS(=O)(=O)c2cccc(F)c2)[C@H](CO)O1)c1ccccc1 -23.7%
CCCNC(=O)N1[C@@H](C#N)[C@@H](c2ccc(C#Cc3cccc(F)c3)cc2)[C@@H]1CO 40.6%
C[C@H](CO)N1C[C@H](C)[C@H](CN(C)Cc2cccnc2)Oc2ncc(-c3ccc(C#N)cc3)cc2C1=O 10.9%
C[C@@H]1CCCCO[C@@H](CN(C)CC2CCCCC2)[C@@H](C)CN([C@@H](C)CO)C(=O)c2cc(NS(C)(=O)=O)ccc2O1 2.58%
O=C(Nc1ccc2c(c1)[C@H]1C[C@H](CC(=O)N3CCc4ccccc4C3)O[C@H](CO)[C@H]1O2)c1ccc2c(c1)OCO2 17%
O=C(CN1CCOCC1)N1CC(=O)N2[C@H](CO)[C@H](c3ccc(-c4cccc(F)c4)cc3)[C@@H]2C1 -2.97%
C[C@H](CO)N1C[C@H](C)[C@H](CN(C)C(=O)Nc2ccc(-c3ccccc3)cc2)OCc2ccccc2-c2ccccc2C1=O 28.1%
CO[C@@H](CN(C)Cc1cc(F)ccc1F)[C@@H](C)CN([C@H](C)CO)S(=O)(=O)c1ccc(C)cc1 14.9%
C[C@@H]1CN([C@@H](C)CO)C(=O)c2ccccc2-c2ccccc2CO[C@@H]1CN(C)Cc1cccc2c1OCCCO2 14.7%
O=S(=O)(c1ccccc1)N1CCCCN2[C@@H](CO)[C@H](c3ccc(C#CC4CCCC4)cc3)[C@@H]2C1 1.07%
O=C(C[C@@H]1CC[C@@H](NC(=O)C2CCOCC2)[C@@H](CO)O1)NCC1CCCCC1 -39.2%
CC(C)(C)[S@](=O)N1Cc2cc(C(=O)NC3CCC3)nc(-c3cccc(-c4ccccc4F)c3)c2[C@@H]1CCO 41%
O=C(c1cccc(F)c1)N1CCCCN2[C@H](C1)[C@@H](c1ccc(C#CC3(O)CCCC3)cc1)[C@@H]2CO 30.5%
Cc1ccc(S(=O)(=O)Nc2ccc3c(c2)CC(=O)N([C@H](C)CO)C[C@@H](C)[C@H](CN(C)S(=O)(=O)c2ccccc2)O3)cc1 -17.2%
O=C(Nc1ccc2c(c1)[C@@H]1C[C@H](CC(=O)N3CCc4ccccc4C3)O[C@H](CO)[C@@H]1O2)c1ccc2c(c1)OCO2 -19.3%
COCC(=O)N1[C@H](CO)[C@H](c2ccc(C#Cc3ccccc3F)cc2)[C@@H]1C#N 5.53%
C[C@H]1CN([C@@H](C)CO)C(=O)c2cc(NC(=O)C3CC3)ccc2O[C@@H]1CN(C)S(=O)(=O)c1ccccc1 -17.4%
COc1ccc(CN(C)C[C@@H]2Oc3ccc(NC(=O)Nc4ccc5c(c4)OCO5)cc3CC(=O)N([C@@H](C)CO)C[C@H]2C)cc1 13.9%
C[C@@H]1CN([C@@H](C)CO)S(=O)(=O)c2ccc(C#Cc3cccc(F)c3)cc2O[C@H]1CN(C)S(=O)(=O)c1cn(C)cn1 8.89%
CO[C@H](CN(C)S(=O)(=O)c1ccc(C)cc1)[C@H](C)CN([C@@H](C)CO)S(=O)(=O)c1cccc(Cl)c1 1.44%
O=C(C[C@H]1CC[C@H]2[C@@H](COC[C@@H](O)CN2C(=O)Nc2ccccc2)O1)NCc1ccccc1F 8.8%
COc1ccc(S(=O)(=O)N(C)C[C@@H]2Oc3c(NC(=O)c4nc5ccccc5s4)cccc3C(=O)N([C@@H](C)CO)C[C@@H]2C)cc1 34.9%
COc1ccc(CN(C)C[C@H]2Oc3ccc(NC(=O)Nc4ccc5c(c4)OCO5)cc3CC(=O)N([C@@H](C)CO)C[C@@H]2C)cc1 -64.7%
C[C@@H]1CN([C@H](C)CO)C(=O)c2ccccc2-c2ccccc2CO[C@@H]1CN(C)C(=O)Nc1cccc(C(F)(F)F)c1 14.3%
CC(C)[C@@H]1C(=O)N[C@H](c2cccc(Cl)c2)CC=CC[C@@H](C)Oc2ccccc2C(=O)N1C (mixture of isomers) 14.5%
COc1ccc(-c2ccc([C@@H]3[C@@H](CO)N4C(=O)CN(C(=O)Cc5ccccn5)C[C@@H]34)cc2)cc1 16.8%
COc1cccc(NC(=O)C[C@@H]2CC[C@@H]3[C@@H](COc4ccc(NC(=O)C5CC5)cc4C(=O)N3C)O2)c1 -24.6%
COc1ccccc1NC(=O)N1CCCCN2[C@H](C1)[C@@H](c1ccc(-c3cccc(C#N)c3)cc1)[C@@H]2CO -9.55%
CCS(=O)(=O)N1CC2(CN(C(=O)c3ccc(F)cc3)[C@@H](CO)c3[nH]c4cc(OC)ccc4c32)C1 11.6%
CN1C(=O)c2cc(NC(=O)Nc3ccccc3Cl)ccc2OC[C@@H]2O[C@@H](CC(=O)O)CC[C@H]21 -2.71%
CCC(=O)N(CC(C)C)C[C@@H]1[C@@H](c2ccccc2)[C@H](CO)N1C(=O)C1CCC1 3.26%
C[C@H]1CN([C@@H](C)CO)C(=O)c2ccccc2-c2ccccc2CO[C@H]1CN(C)Cc1ccc2c(c1)OCCN2C -29.2%
Cc1noc(C)c1S(=O)(=O)N(C)C[C@H]1OCCCC[C@@H](C)Oc2ccc(NC(=O)CCC(F)(F)F)cc2C(=O)N([C@@H](C)CO)C[C@H]1C -10.5%
O=C(C1CCOCC1)N1CC2(C1)[C@H](c1ccccc1)[C@@H](CO)N2C(=O)CC1CC1 -35.8%
